The values that follow come from PubChem BioAssay (NCATS).

Molecules are shown by their SMILES. Values joined by “and” are separate entries in the source; they are usually repeats but may differ in a detail not shown here. Equal entries are not always repeated. Unmarked numbers belong to inactive results. Records with an inconclusive call do not appear. Active and inactive are the calls of the source. Unless noted, calls follow the shape of the dose curve; as a rule, active = well fitted curve in the direction sought with a large enough effect; inconclusive = small, poorly fitted or top-dose-only effect, or another doubt; inactive = no such curve, though single readings can be large; an effect the other way counts as inactive or inconclusive.

The nature of assay [1]: qHTS assay for small molecule activators of the nuclear factor-kappa B (NF-kB) signaling pathway (AID 651749; active = well fitted activation curve with a large enough effect in the signal ratio; the % refers to the signal ratio; also: series mostly up to about 77 µM; % of control where 0% means no effect). To be noted: NF-kB-bla ME-180 cells, beta-lactamase FRET ratio, 16 h; stronger effect = higher value. The method, boiled down: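 NF-kB-bla ME-180 cells, 2,000/well; 23 nL compound or DMSO pinned; 16 hr, 37C/5% CO2; beta-lactamase FRET read-out.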
For orientation: Quantitative high-throughput screening tests each substance at several concentrations.

For assay [2], the target named is Tumor necrosis factor (Homo sapiens) (UniProt P01375). The assay can be described thus: qHTS assay to identify small molecules that stimulate Tumor Necrosis Factor-alpha (TNF-alpha) secretion (AID 651757; active = well fitted curve in the direction sought with a large enough effect in the signal ratio; the % refers to the signal ratio; also: potency is read from the fitted curve at half-maximal effect). In short, it runs like this:
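THP-1 cells, 3000/well; compound 17 hrs, 37 C; add cryptate/XL665 anti-TNF-alpha antibody pair; 3 hr RT; TR-FRET (HTRF) read of secreted TNF-alpha. Quantitative HTS format.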

Assay [3] can be described thus: qHTS assay to identify small molecules that stimulate interleukin-8 (IL-8) secretion (AID 651758; active = well fitted activation curve with a large enough effect in the signal ratio; the % refers to the signal ratio; also: potency is read from the fitted curve at half-maximal effect). In short, it runs like this:
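Compounds are added to THP-1 cells (2000 per well) and left 16 hrs at 37 C. A labeled anti-IL-8 antibody pair is then added, and IL-8 secretion is measured by time-resolved FRET after 1-3 hrs at room temperature.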

Assay [4] is described as follows: qHTS assay for environmental chemicals that activate the Aryl hydrocarbon Receptor (AhR) signaling pathway (AID 651777). Also: % of control where 0% means no effect; nearly all actives have a fitted effect of over 15% in size. The conditions noted are these: 1A2-DRE human hepatoma cells, luciferase, 24 h; activation: stronger effect = higher value. The method, boiled down:
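AhR activation is scored as a rise in luciferase from a stable DRE–CYP1A2 promoter construct in human hepatoma cells. Treatment lasts 24 hr at 37 C; detection uses One-Glo after 30 min at room temperature.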

Assay [5] has as its target Peroxisome proliferator-activated receptor alpha (Homo sapiens) (UniProt Q07869). Kind of assay: qHTS assay for small molecule agonists of the peroxisome proliferator-activated receptor alpha (PPARalpha) signaling pathway (AID 651778). Also: potency is read from the fitted curve at half-maximal effect. As to max response: % of control where 0% means no effect. To be noted: PathHunter PPARalpha complementation, chemiluminescence, 6 h; max response: stronger effect = higher value. The method, boiled down:
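Enzyme-fragment complementation assay in which ligand-bound PPARalpha translocates and forms an active enzyme that generates chemiluminescence. Cells were plated overnight, exposed to compound for 6 hr at 37 C, and then given detection reagent for 60 min at room temperature.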

The target in assay [6] is Nuclear receptor ROR-gamma (Homo sapiens) (UniProt P51449). The assay can be described thus: qHTS assay for small molecule antagonists of the retinoid-related orphan receptor gamma (ROR-gamma) signaling pathway (AID 651802). Also: nearly all actives have a fitted effect of over 60% in size. Also: potency is read from the fitted curve at half-maximal effect. The method, boiled down:
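Luciferase read-out: ONE-Glo luminescence after 30 min at room temperature, following 16hr doxycycline induction at 37C, 5% CO2 of CHO cells with TET-inducible ROR and RORE-LUC reporter; decreased luminescence = reduced reporter activity.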

Assay [7] can be described thus: qHTS assay for small molecule agonists of the antioxidant response element (ARE) signaling pathway (AID 651741; active = well fitted activation curve with a large enough effect in the signal ratio; the % refers to the signal ratio; also: potency is read from the fitted curve at half-maximal effect; as to activation: % of control where 0% means no effect). The method, boiled down: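 HepG2 ARE-bla reporter cells, 2,000/well; 5 h settle at 37 C/5% CO2; compound pin transfer (23 nL, DMSO); 16 h at 37 C; LiveBLAzer B/G FRET substrate, 2 h RT; fluorescence intensity read.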
The nature of assay [8]: qHTS assay for small molecule activators of the p53 signaling pathway (AID 651743; active = well fitted activation curve with a large enough effect in the signal ratio, not every such curve was filed as active; the % refers to the signal ratio; also: potency is read from the fitted curve at half-maximal effect; as to activation: series mostly up to about 92 µM; % of control where 0% means no effect). The conditions noted are these: HCT-116 p53RE-bla, beta-lactamase FRET ratio, 16 h; activation: stronger effect = higher value. In short, it runs like this:
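Reporter: beta-lactamase driven by p53 response elements, stably integrated in HCT-116 cells. Cells seeded at 4,000/well, 5 h preincubation, compound (DMSO) 16 h at 37 C; B/G FRET substrate 2 h RT; fluorescence intensity read.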

Assay [9] can be described thus: qHTS assay for small molecule disruptors of the mitochondrial membrane potential - 1 hr assay (AID 651754; calls by dose curve; also: nearly all actives have a fitted effect of over 35% in size; also: potency is read from the fitted curve at half-maximal effect). The method, boiled down: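 Read-out: dye fluorescence at 490 nm ex/535 nm em (monomers) and 540 nm ex/590 nm em (aggregates) in HepG2 cells. Compound exposure 1 hr at 37C, followed by 30 min dye loading.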
The nature of assay [10]: qHTS assay for small molecule disruptors of the mitochondrial membrane potential - 5 hr assay (AID 651755; calls by dose curve; also: potency is read from the fitted curve at half-maximal effect; nearly all actives have a fitted effect of over 40% in size). To be noted: JC-1-type ratio dye. The method, boiled down:
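Read-out: ratiometric Mito-MPS fluorescence, green monomer (ex 490/em 535) vs red mitochondrial aggregate (ex 540/em 590). HepG2 cells treated 5 hr at 37C before 30 min dye loading.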

Tumor necrosis factor (Homo sapiens), sequence (P01375 whole entry, looked up): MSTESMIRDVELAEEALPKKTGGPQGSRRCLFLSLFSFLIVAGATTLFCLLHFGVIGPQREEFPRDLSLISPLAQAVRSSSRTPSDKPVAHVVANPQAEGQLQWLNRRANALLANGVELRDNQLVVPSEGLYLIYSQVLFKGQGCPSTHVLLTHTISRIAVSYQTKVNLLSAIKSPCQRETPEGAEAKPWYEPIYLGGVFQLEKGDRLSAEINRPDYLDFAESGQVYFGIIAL
Peroxisome proliferator-activated receptor alpha (Homo sapiens), sequence (Q07869 whole entry, looked up, the tested form may be a part): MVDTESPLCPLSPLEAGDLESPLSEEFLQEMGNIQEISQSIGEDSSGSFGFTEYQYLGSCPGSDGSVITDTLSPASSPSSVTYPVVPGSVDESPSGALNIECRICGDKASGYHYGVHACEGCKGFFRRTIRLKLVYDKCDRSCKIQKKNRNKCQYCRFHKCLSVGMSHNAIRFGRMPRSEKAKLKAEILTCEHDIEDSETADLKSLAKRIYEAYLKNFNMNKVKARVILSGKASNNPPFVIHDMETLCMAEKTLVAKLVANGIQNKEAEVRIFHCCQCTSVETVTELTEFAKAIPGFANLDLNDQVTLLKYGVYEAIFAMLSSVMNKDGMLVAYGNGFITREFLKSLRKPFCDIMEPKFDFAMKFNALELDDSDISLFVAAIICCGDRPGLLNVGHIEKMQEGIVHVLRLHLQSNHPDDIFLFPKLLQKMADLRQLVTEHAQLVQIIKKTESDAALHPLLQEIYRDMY
Nuclear receptor ROR-gamma (Homo sapiens), sequence (P51449 whole entry, looked up): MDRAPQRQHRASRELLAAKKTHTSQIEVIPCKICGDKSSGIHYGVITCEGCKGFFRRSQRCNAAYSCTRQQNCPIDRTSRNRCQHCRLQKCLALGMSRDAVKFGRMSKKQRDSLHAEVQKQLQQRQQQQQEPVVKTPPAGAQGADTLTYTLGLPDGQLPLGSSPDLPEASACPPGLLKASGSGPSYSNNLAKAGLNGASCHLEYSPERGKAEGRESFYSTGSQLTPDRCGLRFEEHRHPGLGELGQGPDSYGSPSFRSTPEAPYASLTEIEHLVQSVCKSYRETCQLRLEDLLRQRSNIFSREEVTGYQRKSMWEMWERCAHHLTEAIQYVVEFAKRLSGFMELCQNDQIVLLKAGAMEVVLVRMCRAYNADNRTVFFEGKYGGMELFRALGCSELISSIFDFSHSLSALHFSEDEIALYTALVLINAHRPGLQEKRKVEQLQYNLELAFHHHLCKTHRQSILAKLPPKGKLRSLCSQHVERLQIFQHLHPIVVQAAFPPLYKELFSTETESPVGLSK

Regarding `O=C(CCl)c1ccc(Cl)cc1Cl`, the values for the activation in assay [1] and in assay [4] were -1.69% and 0.547%, respectively. The Potency entry in [2] was “inactive”. For the same compound, the Potency in [3] was 3.76 µM (active); in assay [6] it was 7.5 µM (active). Further, the max response in assay [5] was -0.884%.
Take `COCC(=O)N(c1c(C)cccc1C)C(C)C(=O)OC` (stereo not drawn): the Potency result in assay [7] is “inactive”. The activation in assay [8] is -5.17%; in assay [4] it was 3.48%. Further, in assay [5], the max response was -1.66%.
Regarding `Oc1ccc(Cl)cc1Sc1cc(Cl)ccc1O`, the Potency is 29.8 µM (active) in assay [7]; 28.2 µM (active) in assay [8]; 8.41 µM (active) in assay [9]; 7.5 µM (active) in [10]; 15 µM (active) in [6].
In the case of `O=C(NC(=O)c1c(F)cccc1F)Nc1cc(Cl)c(OC(F)(F)C(F)C(F)(F)F)cc1Cl` (stereo not drawn), the Potency in [7] is 19.3 µM (active). Further, the activation is 4.35% in assay [8], 1.78% in [1] and 0.163% in assay [4]. The max response in [5] is 14.7%.
For `CC[n+]1c(-c2ccccc2)c2cc(N)ccc2c2ccc(N)cc21`, the Potency was 33.5 µM (active) in assay [7], 8.91 µM (active) in [8], 11.9 µM (active) in assay [10] and 37.6 µM (active) in assay [2]. Further, the activation in assay [4] is 11.3%. Also, in assay [5], the max response is -2.33%. In assay [6], the Potency result is “inactive”.
As for `CN(C)C(=S)SSC(=S)N(C)C`, the Potency result in assay [7], in [9] and in assay [2] was “inactive” each time. For the same compound, the activation is 2.15% and 1.76% in assay [8]; -1.21% in [1]; 8.11% and 11.6% in assay [4]. Also, the Potency was 23.7 µM (active) in [10] and 5.31 µM (active) in assay [6]. Moreover, the max response in assay [5] was -9.79% and -7.98%.
Turning to `C=CCOC(Cn1ccnc1)c1ccc(Cl)cc1Cl` (stereo not drawn), the activation in assay [8] is 19.4% and 4.84%; in [4] it was 11.9% and 13.2%. The max response in assay [5] was -1.42% and 0.577%.
Consider `Oc1c(Br)cc(Br)cc1Br`, for which the Potency was 42.2 µM (active) in assay [7]; 39.8 µM (active) and 35.5 µM (active) in assay [5]. For the same compound, the activation in assay [1] is -2.42% and -0.471%; in [4], 1.96% and 1.41%. Also, the Potency result in [2] is “inactive”.
Turning to `O=c1n(Cl)c(=O)n(Cl)c(=O)n1Cl`, the activation in assay [8] was -4.94%; in [1], -1.25%; in assay [4], 0.752%. Moreover, in [5], the max response is -0.0703%.
For the compound `CCC(=O)O[C@H]1CC[C@H]2[C@@H]3CCC4=CC(=O)CC[C@]4(C)[C@H]3CC[C@]12C`, in assay [7], the Potency entry was “inactive”. In addition, the results for the activation in assay [8], in assay [1] and in assay [4] were -1.29%, -1.92% and -0.665%, respectively. Further, the max response in [5] was -1.43%.
